Assay outcomes: PubChem BioAssay, several laboratories
Sampled rows, rich in hits. Any-hit rate of the full collection: about 2.2%.
SUMO Mot1 rescue – SUMOylation pathway inhibition by Mot1-301 growth rescue; S. cerevisiae Mot1-301 growth rescue, ATP luminescence, 38.5C; percent above DMSO median, 100 means doubled; growth rescue, % at 18.8 µM; 320,000 compounds, 1% hits; AID 2716;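 active = every valid replicate shows activation above 250% relative to neutral control wells; inactive = the rest, any valid replicate at or below 250%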;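 note: OY570 slx delta 5 strain wells were the positive control but not used for scaling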
JMJD2C inh – human JMJD2C demethylase inhibition; GST-JMJD2C(1-420) H3K9me3 demethylation, DELFIA europium; inhibition, % at 2.35 µM; Q9H3R0; 330,000 compounds, 0.069% hits;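 active = more than half of a compound's replicate wells show inhibition beyond 50%, single wells judged on their own value; inconclusive = some, but no more than half, of replicates pass 50% inhibition; inactive = no replicate passes 50% inhibition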;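 note: signal counts dimethyl H3K9 product captured on neutravidin plate; 0% = median of DMSO wells and 100% = 0.3 times that DMSO median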
pCIP destab – compounds decreasing mouse p/CIP protein stability; F442A p/CIP-EGFP cells, EGFP fluorescence, 16 h; decrease of EGFP signal, % at 10 µM; 290,000 compounds, 0.01% hits;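 active = EGFP signal decrease of at least 30% at 10 µM or well 3 SD below plate mean, unless failing retest; inactive = the rest, including hits failing retest or dose response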
PvdQ acylase – blocks Pseudomonas aeruginosa PvdQ acylase activity; inhibition, % at 10 µM; 340,000 compounds, 0.063% hits; AID 488965; purified PvdQ acylase, fluorescence plate reader; in the data active = inhibition above about 30%, passing the limit was not always enough; inconclusive = no clear call, values can overlap the other calls;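 note: 0% = vehicle neutral wells and 100% = reference inhibitor wells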
HDAC3 inh – inhibitors of human histone deacetylase 3; 320,000 compounds, 0.15% hits; inhibition, % at 8.3 µM; recombinant HDAC3, fluorogenic peptide/trypsin coupled, fluorescence; O15379; in the data active = inhibition above about 26%, passing the limit was not always enough; inconclusive = no clear call, values can overlap the other calls
PHOSPHO1 block – inhibitors of human PHOSPHO1 phosphatase. Q8TCT1. recombinant PHOSPHO1, absorbance phosphatase assay. inhibition, % at 13.3 µM. 290,000 compounds, 1.1% hits. AID 1565; in the data active = inhibition above about 60%
Numbers without * were called inactive; ? = inconclusive; . = no result given.

SMILES | SUMO Mot1 rescue | JMJD2C inh | pCIP destab | PvdQ acylase | HDAC3 inh | PHOSPHO1 block
Cc1ccc(CNS(=O)(=O)c2ccc(C)s2)cc1 | 28 | -7 | -10 | 0 | -5 | 30
CC1=NN(C(N)=S)C(=O)C1N=Nc1ccccc1C(=O)O (centres undefined) | -3 | -2 | -2 | -4 | 13 | 62*
N#CC1=C2SCN(Cc3ccco3)CN2C(=O)CC1c1ccccc1F (centres undefined) | 27 | 4 | -4 | -8 | -3 | 83*
O=[N+]([O-])c1cccnc1Sc1ccc(Cl)cc1 | -2 | 15 | 6 | 47* | 2 | 6
Cc1noc(C)c1COC(=O)c1ccc2c(c1)S(=O)(=O)c1ccccc1C2=O | 6 | -13 | -5 | -9 | 0 | 82*
COC(=O)c1c(-c2ccc(OC)cc2)oc2ccc(-c3ccc(OC)nc3)cc12 | -14 | -5 | -4 | -2 | -7 | -2
CC(C)(C)NC(=O)NCc1cccnc1 | -17 | -18 | -6 | 14 | 3 | 32
CC(=O)Nc1ccc(C(=O)OCC(=O)NCc2ccccc2)cc1 | -3 | -4 | 9 | 20 | 2 | 10
CC1CCN(CCCOc2ccc(Cl)cc2Br)CC1 | . | -6 | 10 | -14 | 2 | 20
CC(C)N(C(=O)[C@H]1CC(CC(=O)NCCc2ccccn2)C(=O)N2CCc3c([nH]c4ccccc34)[C@]12C)C(C)C (some centres undefined) | -4 | 2 | . | 0 | -4 | .
COc1ccccc1-c1nnc(SCCN2CCOCC2)n1-c1ccc(C)cc1 | 13 | -5 | -1 | -8 | 13 | 69*
CCOC(=O)c1c(-c2ccsc2)csc1N | 0 | -6 | -4 | 11 | 5 | 92*
c1ccc(-c2nnc(SCc3nc4ccccc4[nH]3)n2Cc2ccco2)cc1 | -14 | -8 | 1 | 4 | 5 | 96*
N#Cc1cn(Cc2ccccc2)c2ccccc12 | 0 | 1 | -3 | 35* | 2 | 17
CC(C)(C)NC(=O)CCN(/N=C/c1ccccc1F)C1=NS(=O)(=O)c2ccccc21 | 312* | -6 | -4 | -17 | -4 | 33
CCn1c(SCC(=O)N/N=C(\C)c2ccncc2)nnc1-c1ccccc1 | -5 | -3 | -7 | -1 | 5 | 23
O=S(=O)(CCNCCc1ccccc1)NCc1ccccc1 | . | . | . | 0 | . | .
CN(C)c1ccc(/C=C/c2cc[n+](C)cc2)cc1 | 6 | 6 | -311 | -7 | 3 | 102*
CC(=O)Nc1ccc(C23CC4CC(CC(C4)C2)C3)cc1 | 17 | 40 | -5 | -9 | -6 | -12
OC(CNCCC1C=Nc2ccccc21)Cn1c2ccc(Cl)cc2c2cc(Cl)ccc21 (centres undefined) | -76 | -4 | -31 | 6 | 46* | -8
Clc1ccc(-c2nnc3sc(-c4ccc(Br)o4)nn23)c(Cl)c1 | -2 | 1 | 12 | 2 | 8 | 50
O=C(NC1CCCCC1)C(c1ccccc1F)N(Cc1ccco1)C(=O)c1ccccn1 (centres undefined) | 310* | 0 | -13 | -9 | 9 | 14
Cn1c(CN2CCOCC2)nc2cc(NC(=O)COc3ccccc3)ccc21 | 23 | -3 | -3 | -3 | -5 | 50
COC(=O)c1sccc1NC(=O)Nc1ccccc1Cl | 9 | 2 | -3 | -2 | 7 | 37
O=c1cc(CSc2nc3ccccc3c(=O)[nH]2)c2ccc(O)cc2o1 | . | -37 | 4 | -4 | . | 60*
SMILES | SUMO Mot1 rescue | JMJD2C inh | pCIP destab | PvdQ acylase | HDAC3 inh | PHOSPHO1 block
Cc1cc(-c2nsc(=O)o2)c(S(C)(=O)=O)s1 | -18 | -6 | -2 | 0 | 6 | 69*
CCN(CC)C(=O)Cn1cc(C(=O)C(=O)N2CC=C(c3ccccc3)CC2)c2ccccc21 | . | . | -11 | -11 | 14 | 9
COc1cc(NS(=O)(=O)c2ccc(NC(=O)CSC3=NCCS3)cc2)nc(OC)n1 | -13 | -9 | -17 | . | 8 | 76*
COc1cccc(Nc2nc(-c3sc(N)nc3C)cs2)c1 | 0 | 1 | -14 | -5 | 2 | 66*
Cc1ccc(/C=N/NC(=S)N2CCOCC2)cc1 | -2 | -3 | 4 | -10 | 5 | 62*
O=C1CCC(C(=O)OCC(=O)N2N=C3/C(=C\c4ccccc4)CCCC3C2c2ccccc2)N1 (centres undefined) | . | . | . | -10 | . | .
COc1ccc(C(=O)n2nnc3ccccc32)cc1OC | 34 | 5 | -1 | -18 | 70* | 19
CCN(CC)C(=O)Cn1cc(S(=O)(=O)CC(=O)Nc2ccccc2C)c2ccccc21 | 1 | -1 | -4 | -15 | -1 | -1
CC(NC(=O)C(=O)NCCCn1ccnc1)c1ccccc1 (centres undefined) | 320* | -4 | -8 | -11 | -6 | 36
CCOc1ccc2[nH]c(=O)c(CN(Cc3ccco3)Cc3nnnn3Cc3ccccc3)cc2c1 | 132 | 0 | -9 | -9 | -2 | -30
Cc1cc([N+](=O)[O-])ccc1NC(=O)CSc1nnc(C)n1C | 94 | 36 | 4 | -3 | 5 | 3
O=C(CSc1nnc(-c2ccccn2)n1Cc1ccco1)c1ccc(-c2ccccc2)cc1 | 12 | -8 | -4 | 11 | 9 | 77*
O=C(CNC(=O)c1ccc(Cl)cc1)Nc1ccccc1C(F)(F)F | -11 | -9 | -10 | -10 | 5 | 15
c1ccc(Cc2c[nH]c3ccccc23)cc1 | 57 | -9 | -8 | -14 | -3 | 4
Oc1ccc(/C=N/n2cc(-c3ccccc3)[nH]c2=S)cc1 | . | 2 | -24 | 2 | 1 | 2
O=C(Oc1ccc(N(Cc2cccs2)C2=NS(=O)(=O)c3ccccc32)cc1)c1ccco1 | 9 | 3 | 7 | -16 | 58* | -12
COc1ccc(-c2cc(-c3n[nH]c(=S)n3-c3ccccc3OC)[nH]n2)cc1 | -11 | -4 | 0 | -12 | 12 | 67*
Cc1ccccc1C(=O)Nc1ccnn1C1CCN(C(=O)c2ccoc2)CC1 | -5 | 1 | 0 | -18 | -3 | 14
Cc1ccc(S(=O)(=O)N2CCN(c3ccccc3)CC2)cc1C(N)=O | 4 | -8 | -5 | -13 | -1 | -1
COc1ccc(C)cc1NC(=O)C1CCCN1S(=O)(=O)c1ccccc1F (centres undefined) | 1 | 1 | . | -5 | -2 | .
Cc1ccc(C)c(S(=O)(=O)NC2CCSC2=O)c1 (centres undefined) | . | . | . | 79* | . | .
O=C(Nn1c(O)c(C=C2N=c3ccccc3=N2)sc1=S)c1ccccc1Cl | -9 | -20 | 6 | 17 | 3 | 79*
